Compound activity from PubChem.
Hits are enriched below; roughly 0.25% of the tested compounds scored in any of these assays.
TCR activator: Activators of T cell receptors: qHTS campaign; primary human leukocytes, anti-CD3, IL-2 HTRF, 48 h; Potency, µM (titrated, usually from 9.22 µM), for inactives: top-dose activation of IL-2 secretion, actives largely listed as activators; 330,000 tested, under 10 active; note: % of control where 0% means no effect
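Primary human leukocytes receive a-CD3 beads and test compound and are incubated 48 hr. Secreted IL-2 is then assayed by HTRF, measuring 665nm acceptor emission after 320nm excitation of the europium donor.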
Chronic BCR inh: qHTS Assay to Find Inhibitors of Chronic Active B-Cell Receptor Signaling; ABC-DLBCL IkBa-CBG/CBR reporter, luminescence ratio, 4 h; Potency, µM (doses to about 46.1 µM), inactives show top-dose activity change, negative = inhibition, usual class: inhibitors; hit rate 0.05% among 340,000; AID 493014, 2011; active = well fitted inhibition curve with a large enough effect in the signal ratio, with a control signal flat, not every such curve was filed as active; inconclusive = small, poorly fitted or top-dose-only effect, or effect the other way, or a change in a side signal; the % refers to the signal ratio;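 note: potency is the fitted concentration of half-maximal effect; plate controls were basal doxycycline-induced cells for no effect and cells given 10 µM MG132 for full effect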
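Compounds up to 46 uM were incubated four hours with TMD8 cells whose green CBG68 luciferase is fused to IkappaBalpha; red CBR luminescence normalised the signal, and concentration-effect curves were fitted to fusion, red and ratio data.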
Giardia killer: Small Molecules that selectively kill Giardia lamblia: qHTS; Giardia lamblia trophozoite viability; AID 540267, 2011; activity change, % at 7.66 µM, hits read low; hit rate 0.15% among 340,000; in the data active = activity change below about -80%; inconclusive = between about -30% and that limit;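 note: parasites exposed to compound for two days anaerobically before the ATP read; % is set by controls: 0 for no effect and ±100 for the full control effect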
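Luminescent ATP signal served as the viability read-out, measured 15-30 min after adding ATP detection reagent to trophozoites that had been incubated with compounds for 48 hrs at 37 deg C anaerobically at 100 cells/well.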
Integrin act MD: qHTS for Activators of Integrin-Mediated Alleviation for Muscular Dystrophy; alpha7betagal myoblasts, beta-gal FDG fluorescence, 48 h; Potency, µM (top dose mostly 38.3 µM), for the others: at the top dose activation, most hits filed as activators; hit rate 0.064% among 350,000; AID 624291, 2012;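 note: potency is the fitted concentration of half-maximal effect; 100% = response of the positive control SU9516; nearly all actives have a fitted effect of over 60% in size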
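alpha7betagal+/- myoblasts (passage 13, 250/well) treated 48 h at 37C with compounds at 1:260 dilution of DMSO stock. Lysed, then beta-galactosidase activity read as FDG fluorescence (ex 480/em 540) after 30 min, with pre-read for autofluorescence.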
Numbers without * were called inactive; [ ] = another dose, or the depositor's remark. Unless noted, calls come from the whole dose curve; as a rule, active = well fitted curve in the direction sought with a large enough effect; inconclusive = small, poorly fitted or top-dose-only effect, or another doubt; inactive = no such curve, though single readings can be large; an effect the other way counts as inactive or inconclusive.

For CCN1CCN(c2ccc(S(=O)(=O)N3CCCCC3)cc2NC(=O)c2ccc([N+](=O)[O-])o2)CC1 the results were TCR activator 0.3%, Chronic BCR inh inconclusive, Giardia killer inconclusive and Integrin act MD -53.0%.
For Cc1cccnc1NC(=O)c1ccc([N+](=O)[O-])o1 the results were TCR activator -3.5%[46.1 µM], Chronic BCR inh -0.3%, Giardia killer inconclusive and Integrin act MD -8.0%.
`O=C(NCc1ccccn1)C1CCCN(S(=O)(=O)c2cc(Cl)ccc2Cl)C1` (stereo not drawn) gave TCR activator 6.8%, Giardia killer -83.2* and Integrin act MD -57.4%.
CC(=O)Nc1cccc(NC(=O)c2ccco2)c1 was read as TCR activator 2.9%, Chronic BCR inh -17.9%, Giardia killer -17.0 and Integrin act MD -24.3%.
COc1ccc(S(=O)(=O)NCC(c2ccco2)N2CCOCC2)cc1OC (stereo not drawn) was read as Chronic BCR inh 11.4%.
For Cc1nnc(NC(=O)c2sc3ccccc3c2Cl)s1 the results were TCR activator -7.9%, Chronic BCR inh inconclusive, Giardia killer -84.0* and Integrin act MD 36.1%.
O=C(NCC(c1ccco1)N1CCc2ccccc21)C(=O)Nc1ccccc1F (stereo not drawn) was read as TCR activator 6.1%, Chronic BCR inh -4.9%, Giardia killer 36.8 and Integrin act MD -37.9%.
Screening Cc1ccc(CN=c2c([N+](=O)[O-])nn(-c3cccc(Cl)c3)n2O)cc1 returned TCR activator -0.4%, Chronic BCR inh 4.8%, Giardia killer inconclusive and Integrin act MD -21.4%.
CCC12CN3CC(CC)(CN(C1)C3c1ccc([N+](=O)[O-])o1)C2=O (stereo not drawn) was read as TCR activator 1.1%, Chronic BCR inh 0.3%, Giardia killer -85.8* and Integrin act MD 3.9%.
Screening CCOC(=O)CSc1nc2cc(OC)c(OC)cc2cc1C#N returned Giardia killer 17.2.
`Cc1cc(C(=O)Nc2cccc3ccccc23)c(C)o1` gave TCR activator -1.7%, Chronic BCR inh inconclusive, Giardia killer inconclusive and Integrin act MD 7.94µM*.
For O=C(Nc1ccc(Cc2ccncc2)cc1)c1ccc([N+](=O)[O-])o1 the results were TCR activator 0.5%, Chronic BCR inh -6.4%, Giardia killer -88.3* and Integrin act MD -49.2%.
Screening O=[N+]([O-])c1ccc(CN2CCN(c3ccc(Cl)cc3)CC2)o1 returned TCR activator -5.9%, Chronic BCR inh 4.4%, Giardia killer -93.7* and Integrin act MD 19.3%.
For O=C(Nc1cccc(NC(=O)c2ccc([N+](=O)[O-])o2)c1)c1ccco1 the results were TCR activator -1.2%, Chronic BCR inh inconclusive, Giardia killer -84.7* and Integrin act MD -22.9%.
Screening CCC(c1nnnn1Cc1ccccc1)N(Cc1ccccc1)Cc1cc2cc(C)ccc2[nH]c1=O (stereo not drawn) returned Giardia killer -2.8.
For Cc1ccc(NC(=S)NNC(=S)Nc2ccc(C)cc2C)cc1 the results were TCR activator 5.4%, Chronic BCR inh 17.8µM*, Giardia killer 1.6 and Integrin act MD -29.1%.
`CCC(=O)Nc1cccc(-c2cn3c(C)csc3n2)c1` gave Chronic BCR inh -26.8%.
`COc1ccc(-n2nc([N+](=O)[O-])c(=NCCc3ccc(C)cc3)n2O)cc1` gave TCR activator -3.9%, Chronic BCR inh -17.2%, Giardia killer -92.9* and Integrin act MD -8.8%.
COc1ccc(-c2cc3ccccc3oc2=O)cc1NC(=O)c1ccc([N+](=O)[O-])o1 was read as TCR activator -1.1%, Chronic BCR inh 6.7%, Giardia killer -93.7* and Integrin act MD -2.0%.
Screening COc1ccc(CNC(=O)Cc2ccc(NC(=O)C3=C(C)OCCS3)cc2)cc1 returned TCR activator -0.3%, Chronic BCR inh 20µM*, Giardia killer inconclusive and Integrin act MD -16.4%.
Screening COCCNC(=S)Nc1ccc2nc(N3CCOCC3)cc(C)c2c1 returned TCR activator -2.2%, Chronic BCR inh -4.5%, Giardia killer 4.0 and Integrin act MD 46.0%.
Screening O=C(CCSCc1ccccc1Cl)NCCc1ccccc1 returned Chronic BCR inh 18.2%.
`CCC(CC)C(=O)Nc1c(C(=O)N2CCN(c3ccccc3)CC2)oc2ccccc12` gave TCR activator -8.7%, Chronic BCR inh 0.7%, Giardia killer 20.7 and Integrin act MD 12.6µM*.
COc1ccc(-n2nc([N+](=O)[O-])c(=NCc3cccnc3)n2O)cc1 was read as TCR activator -2.3%[46.1 µM], Chronic BCR inh 10.4%, Giardia killer -96.6* and Integrin act MD 1.8%.
`NS(=O)(=O)c1ccc(Nc2ncccc2[N+](=O)[O-])cc1` gave TCR activator -17.6%, Chronic BCR inh -9.4%, Giardia killer -91.0* and Integrin act MD 5.5%.
CCOC(=O)C1=C(CC)Nc2ccccc2N=C1NC(=O)c1ccc(C)c(S(=O)(=O)N2CCOCC2)c1 was read as TCR activator -1.0%, Chronic BCR inh inconclusive, Giardia killer 11.1 and Integrin act MD -22.4%.
For Cc1ccc(C(=O)Nc2ccc3ncccc3c2)cc1 the results were TCR activator 0.4%, Chronic BCR inh inconclusive, Giardia killer -84.8* and Integrin act MD 32.9%.
[O-][n+]1c2cc(C(F)(F)F)ccc2c2n1CCN=C2c1ccc(Cl)cc1 was read as TCR activator -3.6%, Chronic BCR inh inconclusive, Giardia killer -88.6* and Integrin act MD 2.2%.
For COc1ccc(/C=N/Nc2cc(C)nc3ccccc23)cc1 the results were TCR activator -3.6%, Chronic BCR inh inconclusive, Giardia killer -13.8 and Integrin act MD -48.0%.
For Cc1ccc(-n2c(=O)c3c(C)c(C(=O)N(C)C)sc3n(CC(=O)C(C)(C)C)c2=O)cc1C the results were Chronic BCR inh 8.0%.
For Cc1c(C(=O)Nc2ccc(F)cc2F)sc2nc3n(c(=O)c12)N=C(c1ccccc1)CS3 the results were Chronic BCR inh 8.3%.
Screening Cc1nn(CCC(=O)NNC(=S)NCC(C)C)c(C)c1Br returned TCR activator 0.0%, Chronic BCR inh 16.4µM*, Giardia killer -2.6 and Integrin act MD -7.8%.
O=C(O)c1cc2ccccc2c(N=Nc2cccnc2)c1O was read as TCR activator 3.8%, Chronic BCR inh -10.9%, Giardia killer -82.4* and Integrin act MD -29.5%.
`O=C(Oc1c(Cl)cc(Cl)c2cccnc12)c1cccc([N+](=O)[O-])c1` gave TCR activator 4.5%[46.1 µM], Chronic BCR inh 20.6µM*, Giardia killer -10.9 and Integrin act MD -18.3%.
For COc1ccc(/C=N/NC(=O)c2ccc(CSc3nc(C)cc(C)n3)cc2)cc1O the results were TCR activator -9.4%[46.1 µM], Chronic BCR inh 16.4µM*, Giardia killer -2.6 and Integrin act MD 3.2%.
Cc1ccc(NC(=O)CCC(=O)NNC(=S)Nc2ccccc2)c(C)c1 was read as TCR activator 4.3%, Chronic BCR inh -6.3%, Giardia killer 0.3 and Integrin act MD 12.3%.
